Screening results from PubChem BioAssay.
The list is not random: actives were taken first. Their share in the collection is about 2.3%.
ADAM17 inh – inhibitors of human ADAM17; hit rate 0.83% among 370,000; P78536; inhibition, % at 6.95 µM; recombinant ADAM17, EDANS/DABCYL FRET peptide cleavage;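 active = inhibition above the mean of compounds lying between control limits plus 3 SD, set per campaign, cut at about 8.5% in these data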
V-ATPase pHluor – regulators of yeast V-ATPase proton transport | S. cerevisiae, pHLuorin cytosolic pH fluorescence | response, % at 10 µM | hit rate 0.37% among 350,000; in the data active = response mostly above about 7.3%, no sharp cut-off; inactive = mostly below about 5.4%; note: actives read high
proKLK7 act – proKLK7 (human) activation, primary screen. purified proKLK7, EDANS-DABCYL substrate fluorescence; 100% is mature enzyme control, 0% vehicle. activation, % at 7 µM. hit rate 0.9% among 370,000. P49862;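 active = activation above the mean of all tested compounds plus 3 SD, computed per campaign excluding outliers beyond control limits, cut at about 13% in these data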
ADAM10 inh – inhibits human ADAM10; inhibition, % at 7 µM; recombinant ADAM10, EDANS/DABCYL FRET peptide cleavage, 3 h; hit rate 0.62% among 370,000; O14672;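 active = inhibition above a per-campaign cutoff equal to the mean of compounds falling between control-based bounds plus 3 SD, cut at about 20% in these data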
Target sequence (O14672 214-748 limits assumed): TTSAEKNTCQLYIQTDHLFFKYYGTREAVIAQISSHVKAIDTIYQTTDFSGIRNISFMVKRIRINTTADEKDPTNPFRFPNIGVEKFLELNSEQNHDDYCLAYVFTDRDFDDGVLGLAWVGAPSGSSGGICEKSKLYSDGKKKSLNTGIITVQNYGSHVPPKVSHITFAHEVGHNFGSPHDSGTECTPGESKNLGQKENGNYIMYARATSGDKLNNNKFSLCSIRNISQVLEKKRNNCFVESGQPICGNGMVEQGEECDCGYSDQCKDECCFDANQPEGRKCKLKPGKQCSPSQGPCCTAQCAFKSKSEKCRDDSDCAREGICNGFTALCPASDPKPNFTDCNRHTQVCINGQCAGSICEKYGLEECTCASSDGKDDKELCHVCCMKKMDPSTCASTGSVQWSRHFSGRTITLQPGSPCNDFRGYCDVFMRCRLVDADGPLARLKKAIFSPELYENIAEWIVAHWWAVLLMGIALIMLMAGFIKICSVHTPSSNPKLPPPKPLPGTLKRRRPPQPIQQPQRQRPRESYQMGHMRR
ADAM10 ctr – inhibits human ADAM10 in ADAM17 exosite counter-screen | shares compounds with ADAM17 inh | recombinant ADAM10, EDANS/DABCYL FRET peptide cleavage, 3 h | inhibition, % at 6.95 µM | hit rate 47% among 2,900;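 active = mean inhibition over the triplicate runs exceeds the activity threshold set in the earlier primary screen, cut at about 20% in these data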
ADAM17 confirm – human ADAM17 inhibition, confirmation | shares compounds with ADAM17 inh | recombinant ADAM17, EDANS/DABCYL QFRET peptide cleavage | inhibition, % at 6.95 µM | hit rate 65% among 2,900;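 active = mean inhibition across replicates above the hit cutoff set in the primary screen, cut at about 8.5% in these data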
Of the large screens only hits and unclear results are named; the others gave an inactive call (follow-up assays come after a bar, where shown).

Cc1cc(C(=O)Nc2sccc2C(N)=O)c(C)o1	none
CCn1c2ccccc2c2cc(NC(=O)COC(=O)c3ccc(F)cc3F)ccc21	none (no result: V-ATPase pHluor)
O=C(CCS(=O)(=O)c1ccccc1)Nc1ccc(F)cc1Cl	none (no result: V-ATPase pHluor)
COc1ccc(NC(=O)c2ccc(S(=O)(=O)N3CCCCC3)cc2)cc1OC	ADAM17 inh 9.0 | ADAM10 ctr inactive | ADAM17 confirm 10
CC(C)C[C@@H](CN1CCC[C@H]1CN1C(=O)C(=O)NC[C@@H]1Cc1ccccc1)N1C[C@H](Cc2ccc(O)cc2)N(CC2CCCCC2)C(=O)C1=O	ADAM17 inh 10.1 (no result: V-ATPase pHluor) | ADAM10 ctr 20.0 | ADAM17 confirm 11.2
C[C@@H]1CC=C[C@H]2[C@H]1C(=O)N(Cc1ccccc1)[C@H]2c1ccc2ccccc2c1	ADAM17 inh 9.4 | ADAM10 ctr inactive | ADAM17 confirm inactive
C[C@@H]1COc2cc(NCCCN3CCOCC3)ccc2S(=O)(=O)N1	none (no result: V-ATPase pHluor)
OC(c1ccccc1)(c1nc(-c2cc(F)cc(F)c2)cs1)C(F)(F)F (stereo not given)	ADAM17 inh 9.5 (no result: V-ATPase pHluor) | ADAM10 ctr 40 | ADAM17 confirm 18
Nc1nonc1-c1nc2ccccc2n1CC(=O)N1CCCCC1	ADAM17 inh 9.9 | ADAM10 ctr inactive | ADAM17 confirm inactive
CN(C)c1ccc(C(=O)NC2CCCCN(Cc3cccc(Cl)c3)C2=O)cc1 (stereo not given)	none (no result: V-ATPase pHluor)
O=C(c1cc(COc2c(F)cccc2F)on1)N1CCC(c2ccccc2Cl)C1 (stereo not given)	ADAM17 inh 9.5 | ADAM10 ctr inactive | ADAM17 confirm 10.8
C[C@H](NC(=O)c1nc[nH]c1C(=O)NC(c1ccccc1)c1ccccc1)C(=O)OCc1ccccc1	ADAM17 inh 9.3 | ADAM10 ctr inactive | ADAM17 confirm 12
Cc1c(C=O)c2ccccn2c1C(=O)c1ccc(F)cc1	ADAM17 inh 10 | ADAM10 ctr inactive | ADAM17 confirm inactive
COC(=O)C1=C(C)N(Cc2ccccc2C(F)(F)F)C(=NCc2cccc(C(F)(F)F)c2)NC1c1ccc(F)cc1 (stereo not given)	none (no result: V-ATPase pHluor)
C[C@@]12C(=O)N(c3cccc(Cl)c3)C(=O)N1[C@H](c1ccc(Cl)cc1)[C@@H]1C(=O)N(C3CCCCC3)C(=O)[C@@H]12	ADAM17 inh 10 | ADAM10 ctr 38 | ADAM17 confirm 22
Cc1cc(N/N=C/c2c(O)ccc3ccccc23)nc(-c2ccccc2O)n1	ADAM17 inh 9.2 | ADAM10 ctr inactive | ADAM17 confirm inactive
COc1ccccc1N1CCN(S(=O)(=O)c2ccc3c(c2)n(C)c(=O)c(=O)n3C)CC1	none (no result: V-ATPase pHluor)
O=C(NC(=S)Nc1ccc2c(c1)OCCO2)c1cccc2ccccc12	ADAM17 inh 11 | ADAM10 ctr inactive | ADAM17 confirm 11
CCN(C(=O)[C@@H](C1CC1)[C@@H](O)c1ccc(Cl)cc1)c1ccccc1	none (no result: V-ATPase pHluor)
Clc1ccc(-n2c(Cc3cccs3)nnc2SC/C=C/c2ccccc2)cc1	none (no result: V-ATPase pHluor)
COc1cccc(CNC(=O)CCS(=O)(=O)c2ccc3c(c2)NC(=O)CS3)c1	ADAM17 inh 8.7 | ADAM10 ctr inactive | ADAM17 confirm inactive
CCC[C@H]1[C@@H](OC(=O)NC(CC)CC)CC[C@@]23CCCN2C(=O)CCC[C@@H]13	none (no result: V-ATPase pHluor, proKLK7 act)
CC(C)[C@@H](C)/C=C/[C@@H](C)[C@H]1CC[C@@H]2[C@]1(C)CCC1[C@]23C=C[C@]2(C[C@@H](O)CC[C@]12C)N(c1ncc(C(F)(F)F)cc1Cl)O3 (stereo not given in full)	none (no result: V-ATPase pHluor)
Nc1nonc1-c1nc2ccccc2n1CC(=O)O	none
COc1ccc(-c2cn[nH]c2N)cc1	ADAM17 inh 8.8 | ADAM10 ctr inactive | ADAM17 confirm inactive
CCN(CC(=O)Nc1ccccc1C(F)(F)F)C(=O)CN1C(=O)NC2(CCCCC2)C1=O	none
C=CC[C@@H](CC(=O)N(CCO)Cc1ccccc1)C(=O)N[C@H](COC(=O)[C@H](CC=C)CC(=O)OC(C)(C)C)Cc1c[nH]c2ccccc12	ADAM17 inh 9.9 | ADAM10 ctr 48 | ADAM17 confirm 23
OCC1(Cc2cccc(Cl)c2)CCCN(Cc2sc(N3CCCC3)nc2Cl)C1 (stereo not given)	ADAM17 inh 10 | ADAM10 ctr inactive | ADAM17 confirm 9.7
CCN(CC)C(=O)Cn1c2ccccc2c2nc3n(c(=O)c21)CCS3	none (no result: V-ATPase pHluor, proKLK7 act)
Cc1[nH]c(C)c(S(=O)(=O)N(C)Cc2ccccc2)c1C(=O)N1CCCC1	none
CC1CCN(N=Nc2nc3c([nH]2)c(=O)n(C)c(=O)n3C)CC1	ADAM17 inh 17.0 | ADAM10 ctr inactive | ADAM17 confirm 9.3
